Source: PubChem (National Center for Advancing Translational Sciences (NCATS))
This is a sample that favours compounds with a hit; in the whole collection about 3.3% have one here.
Tb PYK inh: blocks Trypanosoma brucei pyruvate kinase. Q57TT1. TbPYK enzyme, Kinase-Glo Plus ATP luminescence, 45 min. Potency, µM (doses to about 76.8 µM), without a hit: at the highest dose activity, negative = inhibition, actives largely listed as inhibitors. 410,000 compounds, 0.12% hits; note: nearly all actives have a fitted effect of over 50% in size
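TbPYK + substrate in 50 mM TEA pH 7.2, 100 mM KCl, 10 mM MgCl2, 0.05% BSA, 0.01% Tween-20; cpd pinned; ADP 130 uM final; 45 min RT; Kinase-Glo Plus 10 min; luminescence endpoint.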
Sm TGR block: inhibitors of Schistosoma mansoni thioredoxin glutathione reductase. purified TGR, DTNB reduction, TNB absorbance 405 nm. Potency, µM (highest dose often 114 µM), for the others: top-dose activity change, negative = inhibition, hits mostly inhibitors. AID 485364. 360,000 compounds, 3% hits; note: nearly all actives have a fitted effect of over 60% in size
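First, TGR (20 nM dispensed) and NADPH were mixed with compound. Second, a 15 min room-temperature incubation followed. Third, further NADPH and then DTNB were added to start the reaction. Finally, TNB absorbance was monitored kinetically.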
Giardia FBPA inh: Giardia lamblia aldolase inhibition; A8B2U2; purified Giardia FBPA; Potency, µM (top dose mostly 59.6 µM), for the others: at the top dose activity, negative = inhibition, most hits filed as inhibitors; 290,000 compounds, 0.71% hits; note: nearly all actives have a fitted effect of over 55% in size
Target sequence (A8B2U2 whole entry, looked up): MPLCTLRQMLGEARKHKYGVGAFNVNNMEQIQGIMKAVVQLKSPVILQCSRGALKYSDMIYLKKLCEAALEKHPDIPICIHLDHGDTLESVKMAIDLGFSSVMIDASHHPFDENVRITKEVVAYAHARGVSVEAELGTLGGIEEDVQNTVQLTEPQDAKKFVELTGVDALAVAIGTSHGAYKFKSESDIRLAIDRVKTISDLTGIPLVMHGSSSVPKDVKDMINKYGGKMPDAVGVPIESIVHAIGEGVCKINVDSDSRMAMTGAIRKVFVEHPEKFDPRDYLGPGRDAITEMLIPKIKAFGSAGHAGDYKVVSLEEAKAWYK
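40 nM FBPA preincubated 10 min at RT with compound (up to 57.5 uM final), then substrate plus GAPDH/TPI/NAD/arsenate coupling and diaphorase/resazurin added. Fluorescence read after 20 min at RT, 525/598 nm.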
RE007 growth inh: less growth of the S. pombe RE007 Vpr strain; 360,000 compounds, 0.21% hits; S. pombe RE007 Vpr strain, BacTiter-Glo ATP luminescence, 24 h; Potency, µM (doses to about 92.2 µM), for the others: at the highest dose activity change, negative = less growth, actives largely listed as inhibitors; AID 651644; active = well fitted falling curve with a large enough effect; inconclusive = small, poorly fitted or top-dose-only effect; inactive = no such curve, though single readings can be large or run the other way; note: nearly all actives have a fitted effect of over 50% in size
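Fission yeast RE007 carrying one integrated HIV-1 vpr copy, seeded at OD 0.01 in PMG+AL medium with 23 nL pinned compound. Grown 24 h at 30 degrees; viability read by BacTiter-Glo luminescence after 5 min.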
LmPK inhibitor: blocks Leishmania mexicana pyruvate kinase activity. 290,000 compounds, 0.37% hits. Potency, µM (titrated, usually from 57.5 µM), for inactives: at the highest dose activity change, negative = inhibition, usual class: inhibitors. AID 1721. Q27686. purified LmPK, Kinase-Glo ATP luminescence, 1 h
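Screened at intermediate enzyme activity to detect both inhibitors and activators: LmPK at 0.1 nM, with a 0.5 nM enzyme column as activation reference. PEP 0.5 mM, ADP 0.1 mM; ATP detected by luminescence after 1 h.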
* marks the source's active call; other numbers are inactive results; ? = inconclusive; nt = no result given; [ ] = another dose, or the depositor's remark. Unless noted, calls come from the whole dose curve; as a rule, active = well fitted curve in the direction sought with a large enough effect; inconclusive = small, poorly fitted or top-dose-only effect, or another doubt; inactive = no such curve, though single readings can be large; an effect the other way counts as inactive or inconclusive. % is set by controls: 0 for no effect and ±100 for the full control effect; potency is the fitted concentration of half-maximal effect.

SMILES	Tb PYK inh	Sm TGR block	Giardia FBPA inh	RE007 growth inh	LmPK inhibitor
Cc1c(C)n(C)c2ccc(C(=O)NCCc3ccco3)cc12	6%	35µM*	1%	-18%	0%
Cc1ccc(-c2c3c(=O)n(C)c(=O)n(C)c3cn2Cc2ccccn2)cc1	-16%	35µM*	-12%	-4%	7%
CC(OC(=O)c1cccs1)C(=O)NCc1ccco1 (stereo unspecified)	5%	-5%	1%	25%	7%
CC1=C(C(=O)Nc2ccccc2)C(c2ccco2)n2ncnc2N1 (stereo unspecified)	-5%	-3%	1%	1%	0%
CCN(Cc1ccc(OC)c(F)c1)C(=O)C1CCCO1 (stereo unspecified)	0%	3%	-5%	14%	0%
COc1ccc(Nc2nnc(SCC(=O)c3cc(C)n(CC4CCCO4)c3C)s2)cc1 (stereo unspecified)	-9%	-4%	-12%	?	1%
COc1nc(C)cc(C)c1S(=O)(=O)c1ccccc1	2%	15%	-7%	-2%	8%
COc1cc(OC)cc(-c2cc3ccc(OC)cc3cn2)c1	?	6%	nt	40µM*	nt
CCOc1cc(C2c3c(n[nH]c3C)C(=O)N2c2ccc(C)cc2)ccc1O (stereo unspecified)	3%	18µM*	2%	8%	0%
CCOc1cccc(NC(=O)Cc2cccs2)c1	3%	0%	-3%	-9%	3%
Cn1c(SCC(=O)c2cc(Cl)c(Cl)s2)nnc1-c1ccco1	?	25µM*	-8%	-19%	8%
COCCn1c(-c2ccco2)csc1=Nc1cccnc1	-3%	?	-28%	-11%	-1%
Cc1cc2cc(C=C(C#N)C#N)c(Cl)nc2cc1C	0%	3.2µM*	?	nt	3%
COc1ccc(NC(=O)C(=O)NCCC2=CCCCC2)c(OC)c1	2%	-1%	2%	-7%	0%
CCCS(=O)(=O)c1nc(S(=O)(=O)c2ccc(C)cc2)c(NCc2ccco2)s1	-5%	18µM*	0%	-17%	6%
CC(C)CC1(C(=O)NCCc2c[nH]c3ccccc23)C=CCN1C(=O)c1ccccc1 (stereo unspecified)	-13%	40µM*	-3%	8%	-1%
COc1ccccc1-n1c(Cc2cccs2)n[nH]c1=S	?	-20%	-8%	-7%	-20%
COc1ccc2nc(Nc3sc4c(c3C(N)=O)CCCC4)sc2c1	2.8µM*	13µM*	-25%	?	-27%
COc1ccc(CN2CCN(CCc3ccccc3)C(CCO)C2)c(O)c1 (stereo unspecified)	4%	45µM*	1%	3%	0%
COc1cccc2cc(C(=O)Oc3ccccc3)c(=O)oc12	2%	-16%	-1%	-13%	0%
CC(C)(C)C1c2[nH]c3ccccc3c2CCN1CCCn1cccn1 (stereo unspecified)	0%	40µM*	-4%	-6%	2%
O=c1cc(CCc2ccccc2)oc2cccc(O)c12	-20%	nt	nt	13%	nt
CC(=O)N(C)c1ccc(N=Cc2c(O)ccc3ccccc23)cc1	-3%	?	-20%	-24%	-4%
O=C(NC(Cc1c[nH]c2ccccc12)C(=O)O)/C(=C/c1ccc2c(c1)OCO2)NC(=O)c1ccccc1 (stereo unspecified)	-10%	-12%	15%	6%	11%[11.5 µM]
CCCc1noc(-c2ccc(N3CCCCC3)c([N+](=O)[O-])c2)n1	-2%	2%	nt	nt	nt
SMILES	Tb PYK inh	Sm TGR block	Giardia FBPA inh	RE007 growth inh	LmPK inhibitor
O=C(OCn1ncc(Br)c(Br)c1=O)c1ccc(F)cc1	-1%	2µM*	4%	?	1%
NCCCn1c(C(=O)c2cc(Cl)c(N)c(Cl)c2)c2ccc(C(F)(F)F)cc2[n+]1[O-]	-10%	45µM*	nt	1%	nt
Cc1cc[n+](CCc2ccccc2)cc1C	-2%	0%	20%	-3%	1%
O=C(COc1ccc(S(=O)(=O)N2CCOCC2)cc1)NCCCn1ccnc1	-2%	9%	-1%	-7%	10%
CC12CCC(C(=O)N(CSC(=S)N/N=C\c3ccccc3Cl)C1=O)C2(C)C (stereo unspecified)	-6%	-1%	20%	27%	0%
COc1ccccc1/C=C/C=N/n1c(-c2ccco2)n[nH]c1=S	?	-9%	2%	7%	3%
Cc1ccc(C(=O)NC(=S)NCc2ccccc2)cc1	7%	6.3µM*	0%	?	-5%
CCn1c(SCc2c(Cl)cccc2Cl)nnc1-c1nn(-c2ccccc2)ccc1=O	-13%	100µM*	16%	3%	2%
CCNC(=S)NNC(=O)c1cc(-c2ccc(OC)cc2)nc2ccccc12	-26%	4%	23%	18µM*	?
COc1ccc(C2C=C(c3ccccc3)Nc3ncnn32)cc1 (stereo unspecified)	-13%	32µM*	-7%	-2%	1%
COc1ccc2[nH]c3c(=O)n(CCCCC(=O)NCCN4CCCC4)c(=S)[nH]c3c2c1	6.3µM*	45%	-14%	-5%	7.1µM*
COC(=O)c1ccccc1NC(=O)c1ccc(-c2cccc(Cl)c2)o1	-3%	-5%	1%	0%	-3%
CCOC(=O)COc1ccc2c(C#N)c3ccccn3c2c1	-1%	nt	5.6µM*	2%	5%
O=c1c2ccccc2sn1-c1nccs1	5.6µM*	9%	?	0%	0%
CCN(C(=O)CSc1nc(C)nc2sc(C)c(C)c12)c1ccc(F)cc1	2%	-8%	nt	-8%	nt
CCC1(C(=O)NC(=Nc2ccccc2)Nc2ccccc2)CCOC1=O (stereo unspecified)	-6%	nt	nt	-4%	nt
Cn1c(CSc2nc3ccccc3n2C)nc2ccccc21	5%	12%	nt	19%	-2%
Cc1ccc2c(CC(=O)N(Cc3cccc(Cl)c3)C3CCS(=O)(=O)C3)coc2c1 (stereo unspecified)	3%	6%	nt	nt	nt
S=c1[nH]nc(Cc2ccccc2)n1-c1ccc(Cl)cc1	2.8µM*	5%	7%	1%	-16%
COc1cccc(N=Cc2nc(-c3ccccc3)oc2OC(C)=O)c1	-23%	10µM*	-7%	3%	-24%
Cn1nnnc1Sc1ncnc2scc(-c3cccs3)c12	-24%	3.5µM*	nt	nt	nt
CC1(C)Cc2nc3sc4c(=O)n(CC(=O)NCc5ccco5)cnc4c3cc2CO1	-5%	35µM*	2%	6%	1%
COc1ccc(NC(=O)Nc2ccccc2C(N)=O)cc1	-29%	19%	0%	?	14µM*
CC(c1ccco1)N(C(=O)COc1ccc(Cl)cc1)c1ccccn1 (stereo unspecified)	-5%	?	4%	4%	-7%
CCOc1cc(C(=O)NCc2ccccc2)ccc1OCC(=O)N1CCOCC1	2%	-2%	4%	3%	0%
Cc1cccc(N=Cc2[nH]c3ccc(Br)c(Cl)c3c2O)c1	-10%	?	?	-19%	-5%
Cc1ccc(-n2c(CSc3nc(C)cc(C)n3)n[nH]c2=S)cc1	7.1µM*	-1%	1%	0%	?
